The values that follow come from PubChem BioAssay (EPA / NIEHS).

The target of test [1] is Bile acid receptor (Homo sapiens) (UniProt Q96RI1). Nature of the test: ATG_IR1_CIS: Attagene CIS-FACTORIAL HepG2 Assay for human Nuclear Receptor Subfamily 1 Group H Member 4 (NR1H4), IR1 submotif (AID 2282946; active means hit-call score of the fitted dose curve at least 0.9, where 1 is the maximum; inactive means score below 0.9). As to conditions: IR1 reporter transcription, actives raise or lower the signal. In short, it runs like this:
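Readout: reporter transcript levels by RT-PCR with fluorescent capillary electrophoresis, from HepG2 cells transiently transfected with multiplexed cis-regulated reporters and dosed 24 h. Gain- or loss-of-signal fitted versus DMSO negative control.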

Test [2] in a line: ATG_M_19_TRANS: Attagene TRANS-FACTORIAL HepG2 Assay for M19 Transcription Factor (Internal Marker) (AID 2282974). As to conditions: HepG2 Attagene TRANS-FACTORIAL M19 internal marker reporter. The procedure, abridged:
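Cells: human HepG2, transiently transfected with multiplexed reporter transcription units. Exposure: 24 h. Detection: RT-PCR of reporter mRNA with capillary electrophoresis. Analysis: gain-of-signal vs DMSO.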

Test [3] has as its target Glucocorticoid receptor (Homo sapiens) (UniProt P04150). Nature of the test: ATG_GR_TRANS: Attagene TRANS-FACTORIAL HepG2 Assay for human Glucocorticoid Receptor (GR) (AID 2282978).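 Further: activators score as hits since higher reporter transcript over DMSO is fitted.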 As to conditions: HepG2 Attagene TRANS GR reporter, mRNA transcription. The procedure, abridged:
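In this trans-factorial format, exogenous NR-GAL4 chimeric proteins in transfected HepG2 cells regulate GAL4-UAS reporter transcription. After 24 h treatment, reporter mRNA induction relative to DMSO is read by RT-PCR and capillary electrophoresis.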

Test [4] in a line: ATG_NF_kB_CIS: Attagene CIS-FACTORIAL HepG2 Assay for human Nuclear Factor Kappa B (NF-kB) (AID 2282991; active means hit-call score of the fitted dose curve at least 0.9, where 1 is the maximum; inactive means score below 0.9). As to conditions: HepG2 Attagene cis-factorial NF-kB reporter mRNA; actives raise or lower the signal. The procedure, abridged: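 Endogenous transcription factor activity in HepG2 was captured via cis-regulated reporter constructs; after 24 h dosing, reporter mRNA was reverse-transcribed, amplified, fluorescently labelled and sized by capillary electrophoresis, with activity fitted bidirectionally relative to DMSO.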

The target in test [5] is human RAR-related Orphan Receptor beta (RORb), RORB (gene 6096) (UniProt Q92753). Nature of the test: ATG_RORb_TRANS: Attagene TRANS-FACTORIAL HepG2 Assay for human RAR-related Orphan Receptor beta (RORb) (AID 2283010). In short, it runs like this:
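HepG2, transient MRTU transfection (GAL4-UAS reporters, exogenous NR-Gal4 chimeras); 24 h compound exposure; total RNA → RT-PCR → 6-FAM primer extension → HpaI digest → CE fluorescence. Positive direction vs DMSO baseline.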

Test [6] deals with human RAR-related Orphan Receptor gamma (RORg), RORC (gene 6097) (UniProt P51449). Nature of the test: ATG_RORg_TRANS: Attagene TRANS-FACTORIAL HepG2 Assay for human RAR-related Orphan Receptor gamma (RORg) (AID 2283011). The procedure, abridged:
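Transient MRTU transfection of HepG2 (TRANS format, exogenous NR-Gal4 chimera). 24 h dosing. Total RNA → oligo(dT) RT → PCR → 6-FAM labelling → HpaI cut → CE. Gain vs DMSO.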

Test [7] in a line: CCTE_Harrill_HTTr_Viability_MCF7: CCTE's 6-hour Cell Viability Assessment for the High-Throughput Transcriptomics (HTTr) Platform, in MCF-7 cells cultured in DMEM + 10% fetal bovine serum, Harrill Lab (AID 2284010; active means hit-call score of the fitted dose curve at least 0.9, where 1 is the maximum; inactive means score below 0.9). The procedure, abridged: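 PI exclusion, high-content imaging; 8-pt dilution series, 6 h exposure; bidirectional fit vs DMSO (neg. ctrl/baseline); gain of signal = loss of membrane integrity.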

Test [8] can be described thus: CCTE_Harrill_HTTr_Apoptosis_MCF7: CCTE's 6-hour Apoptosis Assessment for the High-Throughput Transcriptomics (HTTr) Platform, in MCF-7 cells cultured in DMEM + 10% fetal bovine serum, Harrill Lab (AID 2284011; active means hit-call score of the fitted dose curve at least 0.9, where 1 is the maximum; inactive means score below 0.9). In short, it runs like this: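 Read-out: CellEvent Caspase 3/7 Green signal by high content imaging, gain-of-signal indicating apoptosis. MCF-7 cells, DMEM + 10% FBS, eight-point dilution series, 6 h exposure. Curves fitted bidirectionally relative to DMSO negative control.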

The target in test [9] is Nuclear receptor subfamily 4 group A member 2 (Homo sapiens) (UniProt P43354). Nature of the test: ATG_NURR1_TRANS: Attagene TRANS-FACTORIAL HepG2 Assay for human Nuclear Receptor Related Protein 1 (NURR1) (AID 2282985). As to conditions: HepG2 Attagene TRANS reporter, mRNA readout. In short, it runs like this: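 Chimeric NR-Gal4 proteins were expressed in human HepG2 cells bearing GAL4-UAS reporter units, and induced reporter mRNA was quantified 24 h post-dosing by RT-PCR and capillary electrophoresis.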

Test [10] concerns the target human Peroxisome Proliferator-activated Receptor delta (PPARd), PPARD (gene 5467) (UniProt Q03181). Nature of the test: ATG_PPARd_TRANS: Attagene TRANS-FACTORIAL HepG2 Assay for human Peroxisome Proliferator-activated Receptor delta (PPARd) (AID 2283002). In short, it runs like this: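 HepG2 cells transiently transfected with multiplexed GAL4-UAS reporter units and exogenous chimeric NR-Gal4 proteins; 24 h compound exposure. Reporter mRNA measured by RT-PCR, 6-FAM labelling, HpaI digestion and capillary electrophoresis; gain of signal versus DMSO.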

The target of test [11] is Retinoic acid receptor RXR-alpha (Homo sapiens) (UniProt P19793). Nature of the test: ATG_RXRa_TRANS: Attagene TRANS-FACTORIAL HepG2 Assay for human Retinoid X Receptor alpha (RXRa) (AID 2283012). In short, it runs like this:
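Read-out: fluorescent reporter-transcript fragments quantified by capillary electrophoresis after RT-PCR. Transiently transfected HepG2 cells carrying GAL4-UAS reporters and NR-GAL4 chimeras were exposed to chemical for 24 h; activity scored as increase over DMSO.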

Test [12] has as its target Retinoic acid receptor alpha (Homo sapiens) (UniProt P10276). The test can be described thus: ATG_DR5_RAR_CIS: Attagene CIS-FACTORIAL HepG2 Assay for human Retinoic Acid Receptor Alpha (RARE), DR5 submotif (AID 2282934; active means hit-call score of the fitted dose curve at least 0.9, where 1 is the maximum; inactive means score below 0.9). As to conditions: HepG2 Attagene cis-factorial RARE DR5 reporter, mRNA; actives raise or lower the signal. The procedure, abridged:
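HepG2 cells transiently transfected with multiplexed reporter units under cis (DR5 RARE) promoters, so endogenous transcription factor activity is measured. After 24 h compound exposure, reporter mRNA is quantified by RT-PCR with fluorescent labelling and capillary electrophoresis; bidirectional fitting versus DMSO.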

Test [13] addresses Oxysterols receptor LXR-alpha (Homo sapiens) (UniProt Q13133). The test can be described thus: ATG_LXRa_TRANS: Attagene TRANS-FACTORIAL HepG2 Assay for human Liver X Receptor alpha (LXRa) (AID 2282980). As to conditions: HepG2 Attagene TRANS reporter, LXRa transactivation. In short, it runs like this:
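Read-out: reporter transcript levels by RT-PCR plus capillary electrophoresis, fluorescence intensity. Transiently transfected HepG2, exogenous NR-GAL4 chimera, GAL4-UAS reporters; 24 h compound exposure. Activity = increase over DMSO negative control.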

For test [14], the target named is human Vitamin D Receptor (VDR), VDR (gene 7421) (UniProt P11473). The test can be described thus: ATG_VDR_TRANS: Attagene TRANS-FACTORIAL HepG2 Assay for human Vitamin D Receptor (VDR) (AID 2283022). In short, it runs like this: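 RT-PCR/capillary electrophoresis read-out of reporter mRNA induction in transiently transfected HepG2; 24 h dosing; chimeric NR-Gal4 (TRANS format); gain-of-signal fit against DMSO baseline.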

Test [15] can be described thus: ATG_PPRE_CIS: Attagene CIS-FACTORIAL HepG2 Assay for human Peroxisome Proliferator-activated Response Element (PPRE) (AID 2282958; active means hit-call score of the fitted dose curve at least 0.9, where 1 is the maximum; inactive means score below 0.9). As to conditions: HepG2 PPRE cis-element reporter, Attagene transcription factor profiling; actives raise or lower the signal. In short, it runs like this: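 Cells are first transfected transiently with the multiplexed reporter library, then dosed for 24 h. Total RNA is reverse-transcribed, amplified, fluorescently end-labeled and HpaI-cut before capillary electrophoresis; activity is fitted bidirectionally against DMSO controls.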

Test [16] is described as follows: ATG_XTT_Cytotoxicity: Cytotoxicity Assessment in the Attagene TRANS-FACTORIAL HepG2 Assay (AID 2283584). In short, it runs like this: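 XTT readout of cell number in transfected HepG2 cells, 24 h post-dosing; DMSO serves as negative control and baseline, with activity taken as loss of viability signal.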
Test [17] addresses human Peroxisome Proliferator-activated Receptor alpha (PPARa), PPARA (gene 5465) (UniProt Q07869). The test can be described thus: ATG_PPARa_TRANS: Attagene TRANS-FACTORIAL HepG2 Assay for human Peroxisome Proliferator-activated Receptor alpha (PPARa) (AID 2283001). In short, it runs like this: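 Exposure: 24 h, transiently transfected HepG2 cells. Endpoint: GAL4-UAS reporter mRNA, RT-PCR with capillary electrophoresis fluorescence. Baseline: DMSO; increases fitted.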

In test [18] the target is Nuclear receptor subfamily 1 group I member 3 (Homo sapiens) (UniProt Q14994). The test can be described thus: ATG_CAR_TRANS: Attagene TRANS-FACTORIAL HepG2 Assay for human Constitutive Androstane Receptor (CAR) (AID 2282969).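 Further: activators raise reporter mRNA above DMSO so AC50 marks induction.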 As to conditions: HepG2 Attagene TRANS-FACTORIAL CAR reporter. The procedure, abridged: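 Steps: transient transfection of HepG2 with multiple GAL4-UAS reporter units; 24 h compound incubation; RNA isolation, RT-PCR, 6-FAM primer extension, HpaI digest; capillary electrophoresis. Gain-of-signal relative to DMSO negative control.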

Test [19] addresses Nuclear receptor subfamily 1 group I member 2 (Homo sapiens) (UniProt O75469). Nature of the test: ATG_PXR_TRANS: Attagene TRANS-FACTORIAL HepG2 Assay for human Pregnane X Receptor (PXR) (AID 2283008). In short, it runs like this: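 Multiplexed TRANS reporter panel in HepG2; this component tracks PXR-Gal4-driven reporter mRNA after 24 h dosing, measured by RT-PCR with capillary electrophoresis fluorescence, fitted against DMSO.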

Test [20] in a line: TOX21_p53_BLA_p3_viability: Viability Assessment in the Tox21 HCT-116 p53 Agonism Beta-lactamase Assay, Phase 3 (AID 2283593).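 Further: cells exposed to compound for 16 h before reading.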 The procedure, abridged:
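HCT-116 cells (4000/well) rested 5 h at 37C, then got DMSO compounds by pin tool (217-fold dilution) for 16 h at 37C, 5% CO2. After the bla read, CellTiter-Glo was added and luminescence read at 30 min, room temperature.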

Results filed as inconclusive are left out. The source made the active and inactive calls. How the source made its calls, unless noted: active means hit-call score of the fitted dose curve at least 0.9, where 1 is the maximum; inconclusive means response in the unintended direction; inactive means score below 0.9.

Chain of Nuclear receptor subfamily 1 group I member 2 (Homo sapiens) (O75469 whole entry, looked up, the tested form may be a part): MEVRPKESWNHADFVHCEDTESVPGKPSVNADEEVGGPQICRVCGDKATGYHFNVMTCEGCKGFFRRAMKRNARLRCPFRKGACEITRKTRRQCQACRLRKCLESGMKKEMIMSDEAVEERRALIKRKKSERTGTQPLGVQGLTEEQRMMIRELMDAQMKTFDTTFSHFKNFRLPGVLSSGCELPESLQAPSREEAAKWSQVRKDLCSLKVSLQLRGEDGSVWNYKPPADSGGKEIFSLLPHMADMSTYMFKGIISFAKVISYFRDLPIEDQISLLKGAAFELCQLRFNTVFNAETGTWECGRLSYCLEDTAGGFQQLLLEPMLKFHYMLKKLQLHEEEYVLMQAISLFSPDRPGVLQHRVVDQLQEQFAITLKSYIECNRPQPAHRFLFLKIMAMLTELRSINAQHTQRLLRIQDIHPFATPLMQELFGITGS
Chain of human Peroxisome Proliferator-activated Receptor delta (PPARd), PPARD (gene 5467) (Q03181 whole entry, looked up, the tested form may be a part): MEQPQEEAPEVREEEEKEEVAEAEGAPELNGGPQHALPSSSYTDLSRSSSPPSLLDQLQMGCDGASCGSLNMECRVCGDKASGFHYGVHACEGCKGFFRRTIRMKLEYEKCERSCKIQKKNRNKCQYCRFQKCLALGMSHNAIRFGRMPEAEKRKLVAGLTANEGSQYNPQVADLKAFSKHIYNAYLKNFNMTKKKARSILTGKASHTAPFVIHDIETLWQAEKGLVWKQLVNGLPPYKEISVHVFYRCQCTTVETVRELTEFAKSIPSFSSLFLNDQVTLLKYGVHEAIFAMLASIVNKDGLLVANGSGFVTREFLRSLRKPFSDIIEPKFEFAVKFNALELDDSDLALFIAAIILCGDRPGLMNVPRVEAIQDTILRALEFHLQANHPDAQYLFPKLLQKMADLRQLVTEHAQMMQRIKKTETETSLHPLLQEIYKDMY
Chain of human Vitamin D Receptor (VDR), VDR (gene 7421) (P11473 whole entry, looked up, the tested form may be a part): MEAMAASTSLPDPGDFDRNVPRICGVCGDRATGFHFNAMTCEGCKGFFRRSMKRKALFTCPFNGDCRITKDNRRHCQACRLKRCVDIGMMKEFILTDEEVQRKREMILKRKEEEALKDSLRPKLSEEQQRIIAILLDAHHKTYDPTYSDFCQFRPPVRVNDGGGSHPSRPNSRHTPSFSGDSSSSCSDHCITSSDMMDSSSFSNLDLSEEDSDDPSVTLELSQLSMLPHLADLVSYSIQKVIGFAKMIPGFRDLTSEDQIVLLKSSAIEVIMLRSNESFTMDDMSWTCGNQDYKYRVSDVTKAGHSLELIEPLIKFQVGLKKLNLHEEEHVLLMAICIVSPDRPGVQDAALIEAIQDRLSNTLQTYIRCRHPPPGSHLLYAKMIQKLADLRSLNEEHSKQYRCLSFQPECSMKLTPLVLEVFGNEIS
Chain of human Peroxisome Proliferator-activated Receptor alpha (PPARa), PPARA (gene 5465) (Q07869 whole entry, looked up, the tested form may be a part): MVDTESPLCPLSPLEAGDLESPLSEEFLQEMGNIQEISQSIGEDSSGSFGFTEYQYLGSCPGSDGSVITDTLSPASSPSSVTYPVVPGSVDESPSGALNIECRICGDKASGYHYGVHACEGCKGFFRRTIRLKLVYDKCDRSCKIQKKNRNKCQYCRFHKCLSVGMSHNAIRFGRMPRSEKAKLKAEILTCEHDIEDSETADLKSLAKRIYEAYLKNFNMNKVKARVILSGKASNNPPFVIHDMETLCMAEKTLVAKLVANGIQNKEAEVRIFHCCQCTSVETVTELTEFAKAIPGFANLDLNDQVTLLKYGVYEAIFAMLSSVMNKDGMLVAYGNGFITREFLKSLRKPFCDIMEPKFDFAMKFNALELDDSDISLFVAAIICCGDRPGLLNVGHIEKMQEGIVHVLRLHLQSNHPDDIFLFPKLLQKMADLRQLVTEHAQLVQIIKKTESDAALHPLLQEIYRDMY
Chain of human RAR-related Orphan Receptor gamma (RORg), RORC (gene 6097) (P51449 whole entry, looked up, the tested form may be a part): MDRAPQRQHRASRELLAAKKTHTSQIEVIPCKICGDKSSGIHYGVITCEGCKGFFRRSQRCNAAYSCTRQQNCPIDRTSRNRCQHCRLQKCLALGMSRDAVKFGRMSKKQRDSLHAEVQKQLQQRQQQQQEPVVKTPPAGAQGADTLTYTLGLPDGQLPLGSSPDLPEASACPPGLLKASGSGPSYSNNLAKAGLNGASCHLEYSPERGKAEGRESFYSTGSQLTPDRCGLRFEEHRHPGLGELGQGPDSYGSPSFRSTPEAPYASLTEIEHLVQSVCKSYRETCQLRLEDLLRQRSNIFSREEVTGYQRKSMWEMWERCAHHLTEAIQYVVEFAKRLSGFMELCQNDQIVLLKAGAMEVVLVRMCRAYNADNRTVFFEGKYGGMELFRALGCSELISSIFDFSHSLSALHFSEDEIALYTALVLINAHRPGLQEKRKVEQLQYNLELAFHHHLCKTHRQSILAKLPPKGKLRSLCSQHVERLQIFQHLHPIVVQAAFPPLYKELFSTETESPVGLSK
Chain of human RAR-related Orphan Receptor beta (RORb), RORB (gene 6096) (Q92753 whole entry, looked up, the tested form may be a part): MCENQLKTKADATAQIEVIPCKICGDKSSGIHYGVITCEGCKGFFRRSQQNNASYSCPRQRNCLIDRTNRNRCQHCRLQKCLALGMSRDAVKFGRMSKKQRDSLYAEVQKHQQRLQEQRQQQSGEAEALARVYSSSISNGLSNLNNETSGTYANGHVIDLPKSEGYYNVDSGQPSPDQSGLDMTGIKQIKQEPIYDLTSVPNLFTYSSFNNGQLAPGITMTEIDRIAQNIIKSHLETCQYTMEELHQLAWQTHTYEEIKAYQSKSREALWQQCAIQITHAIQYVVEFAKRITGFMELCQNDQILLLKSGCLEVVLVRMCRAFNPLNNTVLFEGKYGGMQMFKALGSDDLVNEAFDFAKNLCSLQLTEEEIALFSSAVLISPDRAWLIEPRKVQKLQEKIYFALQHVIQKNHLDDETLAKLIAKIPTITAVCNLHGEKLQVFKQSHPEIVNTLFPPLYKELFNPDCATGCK
Chain of Nuclear receptor subfamily 4 group A member 2 (Homo sapiens) (P43354 whole entry, looked up, the tested form may be a part): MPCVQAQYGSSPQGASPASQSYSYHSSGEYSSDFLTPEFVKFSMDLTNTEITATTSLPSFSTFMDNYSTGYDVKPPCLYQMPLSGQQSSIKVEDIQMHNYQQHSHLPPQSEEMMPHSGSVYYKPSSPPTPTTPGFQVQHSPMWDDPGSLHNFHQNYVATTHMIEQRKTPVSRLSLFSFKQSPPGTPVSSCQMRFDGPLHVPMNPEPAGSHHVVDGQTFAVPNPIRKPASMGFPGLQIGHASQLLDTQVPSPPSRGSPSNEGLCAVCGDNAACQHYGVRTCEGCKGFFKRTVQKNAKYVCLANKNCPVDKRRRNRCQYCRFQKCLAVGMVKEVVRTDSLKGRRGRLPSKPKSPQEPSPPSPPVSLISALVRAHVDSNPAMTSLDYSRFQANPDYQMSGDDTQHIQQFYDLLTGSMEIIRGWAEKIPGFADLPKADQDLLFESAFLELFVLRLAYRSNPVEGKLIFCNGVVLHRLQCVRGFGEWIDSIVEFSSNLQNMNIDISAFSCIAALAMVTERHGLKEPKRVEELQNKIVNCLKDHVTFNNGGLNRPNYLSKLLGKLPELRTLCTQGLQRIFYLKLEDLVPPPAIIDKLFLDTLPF
Chain of Glucocorticoid receptor (Homo sapiens) (P04150 whole entry, looked up, the tested form may be a part): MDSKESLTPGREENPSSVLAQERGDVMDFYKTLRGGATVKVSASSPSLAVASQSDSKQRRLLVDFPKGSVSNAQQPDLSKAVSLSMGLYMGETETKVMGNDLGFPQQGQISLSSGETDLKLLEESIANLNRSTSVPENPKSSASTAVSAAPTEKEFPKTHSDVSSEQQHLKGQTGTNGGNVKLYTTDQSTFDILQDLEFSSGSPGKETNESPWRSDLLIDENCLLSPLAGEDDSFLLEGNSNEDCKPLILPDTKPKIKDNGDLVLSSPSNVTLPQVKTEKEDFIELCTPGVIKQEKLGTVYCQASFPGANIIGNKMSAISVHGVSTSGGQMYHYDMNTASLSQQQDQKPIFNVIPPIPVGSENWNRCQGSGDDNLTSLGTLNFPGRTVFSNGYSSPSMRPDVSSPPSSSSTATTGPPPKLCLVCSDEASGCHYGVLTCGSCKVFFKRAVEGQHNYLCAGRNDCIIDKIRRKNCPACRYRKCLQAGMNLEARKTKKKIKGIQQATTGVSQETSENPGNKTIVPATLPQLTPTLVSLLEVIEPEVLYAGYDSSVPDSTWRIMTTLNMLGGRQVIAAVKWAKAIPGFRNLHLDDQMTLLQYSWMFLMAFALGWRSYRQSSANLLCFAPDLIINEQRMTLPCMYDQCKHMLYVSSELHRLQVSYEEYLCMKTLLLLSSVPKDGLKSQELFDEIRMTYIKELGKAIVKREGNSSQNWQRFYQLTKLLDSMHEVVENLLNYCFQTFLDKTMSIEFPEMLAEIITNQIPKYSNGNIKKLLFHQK
Chain of Bile acid receptor (Homo sapiens) (Q96RI1 whole entry, looked up): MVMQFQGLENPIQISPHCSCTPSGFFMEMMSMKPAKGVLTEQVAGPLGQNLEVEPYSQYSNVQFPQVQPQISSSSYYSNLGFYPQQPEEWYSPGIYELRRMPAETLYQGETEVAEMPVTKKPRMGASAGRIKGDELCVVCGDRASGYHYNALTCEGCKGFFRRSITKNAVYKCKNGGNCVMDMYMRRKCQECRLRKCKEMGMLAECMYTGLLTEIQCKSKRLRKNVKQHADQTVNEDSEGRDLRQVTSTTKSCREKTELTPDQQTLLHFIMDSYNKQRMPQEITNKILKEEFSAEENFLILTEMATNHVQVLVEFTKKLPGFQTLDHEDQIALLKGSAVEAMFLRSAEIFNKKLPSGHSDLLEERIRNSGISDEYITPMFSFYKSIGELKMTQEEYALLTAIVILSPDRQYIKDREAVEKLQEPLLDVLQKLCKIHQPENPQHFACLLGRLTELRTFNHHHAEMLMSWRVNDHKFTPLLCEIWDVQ
Chain of Nuclear receptor subfamily 1 group I member 3 (Homo sapiens) (Q14994 whole entry, looked up, the tested form may be a part): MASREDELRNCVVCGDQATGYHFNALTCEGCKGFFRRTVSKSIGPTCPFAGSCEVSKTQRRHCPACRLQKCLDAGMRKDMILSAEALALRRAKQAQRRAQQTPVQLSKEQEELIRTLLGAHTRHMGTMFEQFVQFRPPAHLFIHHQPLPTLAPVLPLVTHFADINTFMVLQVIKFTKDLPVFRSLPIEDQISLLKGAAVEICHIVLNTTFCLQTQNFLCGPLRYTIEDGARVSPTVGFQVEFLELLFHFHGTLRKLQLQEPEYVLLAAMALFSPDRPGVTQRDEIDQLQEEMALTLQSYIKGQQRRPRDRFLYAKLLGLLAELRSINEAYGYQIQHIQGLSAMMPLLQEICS

With `CNC(=N[N+](=O)[O-])NCC1CCOC1` (stereo not given), the outcome in test [1], in test [2], in test [3], in [4], in test [5] and in test [6] was inactive. The result in test [7] and in [8] was inactive.

For the compound `C[N+](C)(C)CC(=O)[O-]`, the compound was classed as inactive in test [9], in test [10], in test [5], in test [6], in test [11] and in test [7]. Further, the outcome in test [8] was inactive.

Consider `COC(=O)c1ccccc1S(=O)(=O)NC(=O)Nc1nc(C)cc(C)n1`, for which the result in test [12], in test [2], in [3], in [13], in test [9] and in test [5] was inactive. Moreover, the call in [14], in [7] and in [8] was inactive.

For the compound `COc1ccc(CO)cc1`, the compound was called inactive in test [1], in test [15], in [2], in test [3], in [10] and in [5]. The result in test [6], in [16], in [7] and in test [8] was inactive.

Consider `O=S(=O)(O)O`, for which the outcome in test [9], in [17], in [11], in test [16], in test [7] and in [8] was inactive.

On to `CC[N+](=O)[O-]`, for which the compound was called inactive in test [12], in [15], in test [18], in [9], in [4] and in test [17]. Besides, the compound was called inactive in [10], in test [19], in test [14] and in test [20].

Take `CCCCCc1cc(O)cc(O)c1`: the AC50 (as a rule, the midpoint of the concentration-response curve, whichever way the signal moves) in test [1] is 155 µM (active); in test [19] it was 11.1 µM (active). In addition, the call in [9], in test [17], in test [10], in test [14] and in [16] was inactive.

Take `COc1ncc(F)c2nc(S(=O)(=O)Nc3c(F)cccc3F)nn12`: the outcome in test [2], in test [3], in test [13], in test [9], in test [4] and in test [19] was inactive. Besides, the outcome in test [7] and in [8] was inactive.
